FBW7 act: human FBW7 E3 ligase activation, primary screen; Q969H0; AlphaScreen FBW7–phospho-cyclin E peptide binding, activator screen; normalized activity (activation), % at 26.1 µM; hit rate 0.13% among 650,000; in the data active = normalized activity above about 1.9%;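 note: purified mutant Fbw7 with reduced substrate affinity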
MITF inh: human MITF inhibition, primary screen; AlphaScreen MITF homodimerization, bead proximity signal; inhibition, % at 2.6 µM; hit rate 0.91% among 650,000; O75030; AID 1259374; in the data active = inhibition above about 50%
TEAD-YAP inh: TEAD-YAP interaction inhibition | HEK-TIYL cells, TEAD-Gal4/YAP UAS-luciferase luminescence | inhibition, % at 9.12 µM | hit rate 1.4% among 640,000; in the data active = inhibition above about 32%
GPR151 activ: activators of human GPR151. Q8TDV0. PathHunter beta-arrestin GPR151 cells, luminescence. activation, % at 11.2 µM. hit rate 1% among 650,000; in the data active = activation above about 4.9%
GPR151 confirm: confirmation of human GPR151 activators; activation, % at 11.2 µM; 6,700 tested, under 10 active; GPR151 PathHunter beta-arrestin cells, luminescence, 90 min; % of EA-reagent control over plate median; shares compounds with GPR151 activ; AID 1508609;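 active = mean percent activation across replicates above the confirmation screen cutoff of 4.91%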
GPR119 counter: activates human GPR119 in a GPR151 counter-screen | shares compounds with GPR151 activ | GPR119 PathHunter beta-arrestin cells, luminescence, 90 min; 0 = compound-well median, 100 = enzyme-acceptor control | activation, % at 11.2 µM | hit rate 0.3% among 6,700;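 active = mean percent activation in the counterscreen above 29.09%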;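 note: counterscreen on off-target GPR119 to flag nonselective hits from the GPR151 activator screen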
Target sequence (Q8TDV5 whole entry, looked up): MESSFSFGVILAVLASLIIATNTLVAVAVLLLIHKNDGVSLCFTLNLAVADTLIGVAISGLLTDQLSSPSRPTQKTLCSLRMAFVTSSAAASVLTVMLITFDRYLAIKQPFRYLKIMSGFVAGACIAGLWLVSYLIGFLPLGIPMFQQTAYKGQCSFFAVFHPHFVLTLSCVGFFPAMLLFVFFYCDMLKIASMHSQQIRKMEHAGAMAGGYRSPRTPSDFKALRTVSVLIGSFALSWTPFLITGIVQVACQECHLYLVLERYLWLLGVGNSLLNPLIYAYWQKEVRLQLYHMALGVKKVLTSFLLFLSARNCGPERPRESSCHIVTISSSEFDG
Large screens that a line does not name were inactive (follow-up assays come after a bar, where shown). Shown are actives, neighbours in structure and some others; about 3.5% of the full set was active somewhere.

O=S(=O)(c1ccc(Nc2nccc(-c3cncc(N4CCOCC4)c3)n2)cc1)N1CCOCC1	none
Cc1ccc2[nH]c3c(c2c1)CCCC3NC(=O)CCl (configuration not stated)	TEAD-YAP inh 88, GPR151 activ 7.3 | GPR151 confirm inactive | GPR119 counter inactive
CC(=O)Nc1cccc(NC(=O)CCc2ccccc2)c1	none
Cc1cc(F)ccc1S(=O)(=O)Nc1cc2c(C(=O)O)c(C)oc2c2ccccc12	GPR151 activ 6.4 | GPR151 confirm inactive | GPR119 counter inactive
O=C(/C=C/c1ccc([N+](=O)[O-])cc1)Nc1ccccc1C(=O)Nc1cccc(C(=O)O)c1	GPR151 activ 4.9 | GPR151 confirm inactive | GPR119 counter inactive
C/C(=N\NC(=O)c1n[nH]c2c1CCCC2)c1ccc(O)cc1	none
CC(=O)c1ccc(Cc2cnc(N)s2)cc1	GPR151 activ 8.9 | GPR151 confirm inactive | GPR119 counter inactive
CCCCNC(=S)NNC(=O)C12CC3CC(CC(C3)C1)C2	none
Cc1ccc(C(=O)CCC(=O)NNC(=O)COc2ccccc2C#N)cc1	none
COc1ccc(CCNC(=O)c2cc(Cl)ccc2[N+](=O)[O-])cc1	GPR151 activ 5.1 | GPR151 confirm inactive | GPR119 counter inactive
CCc1ccc(-c2ccc(SCC(=O)NCc3ccco3)nn2)cc1	none
Cc1ccc(CN2CCCC(C(=O)N3CCCCC3)C2)cc1 (configuration not stated)	none
CCc1cccc(NC(=O)CCC(=O)Nc2cccc(CC)c2)c1	GPR151 activ 7.5 | GPR151 confirm inactive | GPR119 counter inactive
CC(C)(c1ccccc1)c1ccc(OC(=O)Nc2ccc(Cl)c(Cl)c2)cc1	GPR151 activ 5.4 | GPR151 confirm inactive | GPR119 counter inactive
O=c1oc2ccc(Cl)cc2cc1-c1nnc(-c2ccccc2Cl)o1	GPR151 activ 5.6 | GPR151 confirm inactive | GPR119 counter inactive
O=C(Nc1cccc(Cl)c1)c1sc(=S)n2c1[nH]c(=O)c1ccccc12	none
CC1C(=O)N(Cc2ccc(Cl)cc2Cl)C(=O)CS1=O (configuration not stated)	GPR151 activ 6.6 | GPR151 confirm inactive | GPR119 counter inactive
CCCCC[C@H](O)/C=C/[C@H]1C(=O)C[C@H](O)[C@@H]1CCCCCCC(=O)O	GPR151 activ 9.7 (no result: FBW7 act, TEAD-YAP inh) | GPR151 confirm inactive | GPR119 counter inactive
COc1ccc2nc(C)[nH]c2c1	GPR151 activ 5.2 | GPR151 confirm inactive | GPR119 counter inactive
COc1cc2c(c(OC)c1)C(c1cccc3ccccc13)CC(=O)N2 (configuration not stated)	none
O=C(NCCOc1ccccc1)c1ccnc(-c2csc3ccccc23)c1	GPR151 activ 4.9 | GPR151 confirm inactive | GPR119 counter inactive
CC(=O)Nc1ccc(NC(=O)c2cnc(-c3ccccc3)s2)cc1	GPR151 activ 5.9 | GPR151 confirm inactive | GPR119 counter inactive
O=C(Nc1ccccc1[N+](=O)[O-])c1cc(Br)ccc1Cl	GPR151 activ 5.9 | GPR151 confirm inactive | GPR119 counter inactive
O=C(CC1C(=O)NCCN1CC(c1ccccc1)c1ccccc1)NCCc1cnccn1 (configuration not stated)	none
Cc1ccc(-c2cc(=O)c3cc(Cl)ccc3o2)cc1	none
Cc1ccccc1NC(=O)CN(c1ccc(Cl)cc1C)S(C)(=O)=O	GPR151 activ 5.3 | GPR151 confirm inactive | GPR119 counter inactive
N#Cc1ccc(OCC(=O)NN=C2CCCC2)cc1	none
COc1ccc(Cn2ccn(Cc3ccc(F)cc3)c(=O)c2=O)cc1	GPR151 activ 13 | GPR151 confirm inactive | GPR119 counter inactive
CCOc1ccc(C2=NC(c3ccc(OC)cc3)NC(c3ccccc3O)C2)cc1 (configuration not stated)	GPR151 activ 6.4 | GPR151 confirm inactive | GPR119 counter inactive
COC(=O)C1=C(C(=O)OC)[C@@H]2N(C)c3ccc(OC)cc3[C@@]23C[C@@H](C(=O)OC)N(C(=O)c2ccco2)C3=N1	GPR151 activ 6.1 (no result: TEAD-YAP inh) | GPR151 confirm inactive | GPR119 counter inactive
CCCS(=O)(=O)N1CCN(Cc2ccc(SC)cc2)CC1	none
COc1cc(NC(=O)c2ccc(-c3ccc(C(N)=O)cc3)s2)cc(OC)c1OC	none
COc1c2occc2c(OC)c2c(=O)cc(C(F)(F)C(F)(F)F)oc12	GPR151 activ 5.3 | GPR151 confirm inactive | GPR119 counter inactive
O=C(Nc1nc(-c2ccc(Oc3ccccc3)cc2)cs1)c1cccc(Cl)c1	none
O=C1CC(n2nc(COc3ccccc3)n(-c3ccccc3)c2=S)C2COC1O2 (configuration not stated)	none

High-throughput results (PubChem)
